Assay outcomes deposited in PubChem by National Center for Advancing Translational Sciences (NCATS).
A selection: hits, their analogues and other compounds. The true share with any hit is near 12%.
BAZ2B block = blocks human BAZ2B | AlphaScreen BAZ2B-H3K14Ac peptide displacement | Potency, µM (doses to about 114 µM), for the others: top-dose activity change, negative = inhibition, usual class: inhibitors | actives 4.4% (n = 360,000); note: % is set by controls: 0 for no effect and ±100 for the full control effect; nearly all actives have a fitted effect of over 60% in size
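BAZ2B 50 nM plus b-H3(5-23)K14Ac 50 nM, PBS pH 7.4/0.01% Tween-20, 30 min RT; compound added (max 110 uM), 30 min RT; streptavidin donor/Ni-chelate acceptor beads 10 ug/mL final, 20 min dark; AlphaScreen read.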
Sfp PPTase inh = blocks B. subtilis Sfp PPTase activity; Q9F4F7; Biochemical Sfp PPTase activity, qHTS; Potency, µM, inactives show largest response in the series, negative = inhibition, actives largely listed as inhibitors; actives 3.5% (n = 310,000); AID 1490;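 note: the enzyme is Sfp with the accession as filed and its product quenches rhodamine fluorescence; 0% = enzyme reaction without inhibitor and -100% = no enzyme wells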
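Buffer: 50 mM Hepes-Na pH 7.6, 10 mM MgCl2, 0.01% Nonidet P-40, 0.01% BSA. Enzyme 15 nM, pre-exposed to compound 15 min; substrates then added and fluorescence change tracked over 30 min.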
JMJD2A Tudor inh = inhibitors of human JMJD2A Tudor domain; AlphaScreen JMJD2A-Tudor / H3K4me3 peptide binding; Potency, µM (doses to about 114 µM), inactives show top-dose activity change, negative = inhibition, usual class: inhibitors; actives 4.4% (n = 390,000); AID 504339; note: % is set by controls: 0 for no effect and ±100 for the full control effect; nearly all actives have a fitted effect of over 50% in size
PLK1 PBD block = inhibitors of human PLK1 polo-box domain binding | P53350 | Plk1 PBD binding of FITC phosphopeptide, fluorescence polarization | Potency, µM, for inactives: max response, negative = inhibition, usual class: inhibitors | actives 2.8% (n = 360,000) | AID 720504; note: series mostly up to about 57 µM; % is set by controls: 0 for no effect and ±100 for the full control effect; nearly all actives have a fitted effect of over 65% in size
G9a inh = inhibitors of human histone lysine methyltransferase G9a. AID 504332. G9a H3K9 monomethylation, AlphaScreen, 2 h. actives 8.8% (n = 350,000). Q96KQ7. Potency, µM (series often up to 102 µM), for inactives: at the highest dose activity, negative = inhibition, hits mostly inhibitors; note: % is set by controls: 0 for no effect and ±100 for the full control effect; nearly all actives have a fitted effect of over 75% in size
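G9a (20 nM) was preincubated 15 min with compound, then reacted 2 h at room temperature with 500 nM biotin-H3K9 peptide and 20 µM SAM. Monomethyl-H3K9 detected by AlphaScreen using anti-H3K9me1 antibody.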
HP1b binding inh = inhibitors of HP1-beta chromodomain binding to methylated histone tails; P83916; Potency, µM (series often up to 114 µM), inactives show at the top dose activity change, negative = inhibition, most hits filed as inhibitors; actives 0.56% (n = 390,000); AlphaScreen HP1-beta / biotin-H3K9me3 peptide binding; AID 540317; note: nearly all actives have a fitted effect of over 70% in size
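HP1-beta protein (50 nM final) preincubated 30 min at room temperature with biotinylated H3(1-18)K9me3 peptide (50 nM) in PBS pH 7.4, 0.01% Tween-20, then compound added for 30 min. AlphaScreen streptavidin donor/nickel chelate acceptor beads (10 ug/mL final), 30 min dark, luminescence read.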
Numbers without * were called inactive; ? = inconclusive; . = not tested or not shown; ! = repeats disagree; [ ] = dose if it differs, or a comment. Calls come from the whole dose curve; as a rule, active = well fitted curve in the direction sought with a large enough effect; inconclusive = small, poorly fitted or top-dose-only effect, or another doubt; inactive = no such curve, though single readings can be large; an effect the other way counts as inactive or inconclusive. Potency is the fitted concentration of half-maximal effect.

SMILES	BAZ2B block	Sfp PPTase inh	JMJD2A Tudor inh	PLK1 PBD block	G9a inh	HP1b binding inh
CCOC(=O)c1c(N)n(-c2ccc(N)cc2)c2nc3ccccc3nc12	-5.6%	-3.5%	-31.3%	26.7µM*	-7.1%	3.2%
Cc1ccc2c(CNCc3ccc(C)o3)c(C(=O)O)n(Cc3ccc(F)cc3)c2c1	50.1µM*	.	?	.	?	-4.7%
COc1ccc(C2NC(=O)C(C#N)=C(S)N2c2ccccc2)cc1OC (centres undefined)	-30.7%	20µM*	-6.2%	-18.1%	44.7µM*	43.3%
C[C@H]1Cc2c(-c3ccccc3)nc3c(c2CO1)CN(C(=O)c1ccco1)CC3	.	7.9%	.	.	.	.
O=C(/C=C/c1ccc(O)cc1)c1ccc(O)cc1O	-36.0%	-9.9%	-11.5%	-22.3%	9.9%[59 µM]	18.6%
S=c1[nH]nc(COc2ccc(Cl)cc2)n1-c1ccc(Cl)cc1	?	9.5%	?	?	1.1%[0.501 µM]	-16.1%
CCOC(=O)c1ccc(NC(=O)CC2C(=O)OCCN2CC)cc1 (centres undefined)	-48.7%	-13.0%	-10.8%	-5.1%	6.31µM*	19.4%
O=S(=O)(Cc1ccccc1)Nc1ccccc1Br	1.7%	15.1%	-2.0%	3.4%	-1.6%	24.7%
COc1ccc(C2CCCN2CC(O)COc2ccccc2C(C)C)cc1 (centres undefined)	-3.3%	1.4%	-15.1%	0.1%	4.2%	56.2%
Cc1cccc(OCCCC(=O)N2CCCCCC2)c1C	0.5%	3.0%	13.6%	-1.1%	55.4%	49.2%
CC(=O)Nc1ccc(S(=O)(=O)Nc2ccc(Nc3ccccc3)cc2)cc1	-36.7%	-1.7%	?	-8.5%	39.8µM*	?
CC(Sc1nnnn1-c1cccc(F)c1)C(=O)NC1CCCC1 (centres undefined)	4.6%	.	-13.2%	-7.3%	-4.9%[12.7 µM]	13.3%
CCN(CC)S(=O)(=O)c1ccc2oc(C(=O)NCCN3CCOCC3)c(C)c2c1	9.6%	-5.3%	-30.7%[57.1 µM]	26.7µM*	-6.3%[59 µM]	4.2%
CCOC(=O)c1c(CSc2ccccc2)n(C)c2cc(Br)c(OCC(O)CNC(CO)(CO)CO)cc12 (centres undefined)	?	?	?	-4.2%	39.8µM*	56.2µM*
CCOC(=O)c1ccccc1OCc1cc(C2Nc3ccccc3C(=O)N2c2cccc3ccccc23)ccc1OC (centres undefined)	.	.	-3.1%[57.1 µM]	.	.	-7.9%[57 µM]
O=C(N[C@@H](Cc1ccccc1)C(=O)O)c1ccccc1	.	19.0%	.	.	.	.
COc1ccc(NC(=O)CSc2ccc3c4c(cccc24)C(=O)c2ccccc2-3)cc1	2.4%	39.8µM*	-11.2%	?	-6.0%	11.8%
CCCCNC(=O)/C(=C\c1ccc([N+](=O)[O-])o1)NC(=O)c1ccccc1	-19.7%	19.3%	-6.0%[11.4 µM]	21.2µM*	-48.5%	-7.1%
Cc1nc(-c2ccc(S(=O)(=O)NCc3ccc(N(C)C)cc3)cc2)co1	39.8µM*	.	50.1µM*	.	?	-8.2%[57 µM]
COc1ccccc1-c1c(C)nn2c(N3CCN(c4ccccc4)CC3)cc(C)nc12	3.7%	.	-17.6%	.	-0.4%[59 µM]	35.0%
CCN(CC)C(=O)CSc1nc(C)cc(C)c1C#N	-19.9%	-40.9%	-9.9%	?	?	36.5%
CCOc1ccc(CNC(=O)c2ccc3c(c2)c(C)c(C)n3Cc2ccccc2)cc1OC	-21.8%	.	-32.1%	.	?	17.2%
O=C(Nc1cccn(Cc2c(Cl)cccc2Cl)c1=O)C1CC1	?	3.9%	-27.4%	26.7µM*	-7.5%	-23.3%
CCOc1ccc2[nH]cc(S(=O)(=O)c3ccc(C)cc3)c(=O)c2c1	-13.9%	27.6%	0.7%	1.0%	-3.9%	47.8%
COc1ccccc1N1CCN(c2ccc([N+](=O)[O-])cc2Cl)CC1	?	-5.3%	?	-15.5%	3.16µM*	?
SMILES	BAZ2B block	Sfp PPTase inh	JMJD2A Tudor inh	PLK1 PBD block	G9a inh	HP1b binding inh
CC(NC(=O)CSc1nnc(CC(=O)Nc2ccc(Cl)c(Cl)c2)n1C)c1ccccc1 (centres undefined)	?	-6.3%	-20.9%	-7.2%	12.6µM*	52.5%
O=C(CSc1ccc2nnc(-c3cccnc3)n2n1)Nc1ccccc1	-10.8%	-6.1%	-23.1%	-25.5%	50.1µM*	40.8%
C[C@H]1COC(=O)[C@H]2CCCN2C(=O)[C@@H](C)COC(=O)[C@H]2CCCN2C1=O	.	-10.3%	.	.	.	.
CC(C)CC1CC(C)(c2csc(NNC(=O)c3ccccc3)n2)OC1=O (centres undefined)	0.1%	-5.7%	-9.7%	-6.6%	44.7µM*	28.8%
COc1ccc(C(=O)N2CCC3(CC2)CN(c2ccccn2)C3)cc1	.	7.5%	.	.	30.0%[12.7 µM]	.
CCOc1ccc(CCNC(=O)CN2C(=O)COc3ccc(S(=O)(=O)N(CC)CC)cc32)cc1	-23.4%	.	-17.5%	.	-24.2%[59 µM]	32.6%
Cc1nnc(N2CCN(C(=O)Nc3cccc(C(F)(F)F)c3)CC2)c2nn(-c3ccccc3)c(C)c12	-13.6%	.	-23.7%	.	2.7%[59 µM]	-16.6%
S=c1[nH]nc(-c2ccc3ncccc3c2)n1-c1ccc2c(c1)OCCO2	-16.3%	79.4µM*	?	-9.4%	2.24µM*	1.2%
Cc1nc(-c2coc3cc(C)c(N=O)c(O)c3/c2=N\N)cs1	?	?	-24.8%	-4.5%	50.1µM*	20.0%
C=CCn1c(SCC(C)=O)nc2scc(-c3ccc(C)o3)c2c1=O	6.3%	50.1µM*	?	-3.1%	44.7µM*	19.5%
CC1=NOC(=O)/C1=C/c1ccc(-c2ccc(Cl)cc2)o1	?	31.6µM*	.	.	4.47µM*	.
Cc1cc(C)cc(NC(=O)Cn2cc(C(=O)c3cccs3)c3ccccc32)c1	-4.7%	.	-18.9%	.	-32.6%[59 µM]	18.0%
C/C(=N\N1CCN(c2ccccc2)CC1)c1ccco1	?	-9.6%	-14.7%	?	56.2µM*	1.3%
Cn1cnc(S(=O)(=O)N2CCC(C(=O)Nc3ccc(OC(F)(F)F)cc3)CC2)c1	1.3%	.	-8.6%	.	-9.3%[12.7 µM]	28.3%
O=C(O)c1ccc(N/N=C/c2ccc(-c3ccc(Cl)cc3Cl)o2)cc1	?	-8.6%	-7.1%	23.8µM*	?	14.2%
COc1ncc2nc(-c3ccc(Cl)cc3)c(=O)n(C[C@H]3CCCO3)c2n1	.	-5.8%	.	.	1.1%[12.7 µM]	.
O=C(CSc1n[nH]c(-c2ccncc2)n1)Nc1ccccn1	?	-10.6%	56.2µM*	-14.0%	?	19.2%
CCCC(=O)Nc1nnc(SCc2cc(=O)c3ccc(C)cc3[nH]2)s1	-0.5%	.	-5.2%	.	-36.2%[59 µM]	12.7%[57 µM]
CC(=O)C1=C(C)NC2(O)c3ccccc3C(=O)C12O (centres undefined)	-16.1%	-0.5%	4.4%	-3.3%	-24.6%	39.6%
Cc1cccc(OCC(=O)N2CCN(C(=O)c3ccco3)CC2)c1	-9.8%	22.0%	-22.7%	37.7µM*	2.6%	14.9%
